Experimental data as given in the supplement of paper PMC3334620.
In all, about 33,000 sequences were measured (“E-score (-0.5 to 0.5)”: median about -0.015, highest 2% from about 0.3 on). Only a selection was taken, and the highest values are over-represented in it overall.

target: T1, Abf1 (UniProt P14164); experiment: PBM E-score (8-mer binding enrichment) (E-score (-0.5 to 0.5)); higher = stronger / more preferred TF binding; conditions: protein concentration: 200 nM; construct: GST-full length
T1 sequence: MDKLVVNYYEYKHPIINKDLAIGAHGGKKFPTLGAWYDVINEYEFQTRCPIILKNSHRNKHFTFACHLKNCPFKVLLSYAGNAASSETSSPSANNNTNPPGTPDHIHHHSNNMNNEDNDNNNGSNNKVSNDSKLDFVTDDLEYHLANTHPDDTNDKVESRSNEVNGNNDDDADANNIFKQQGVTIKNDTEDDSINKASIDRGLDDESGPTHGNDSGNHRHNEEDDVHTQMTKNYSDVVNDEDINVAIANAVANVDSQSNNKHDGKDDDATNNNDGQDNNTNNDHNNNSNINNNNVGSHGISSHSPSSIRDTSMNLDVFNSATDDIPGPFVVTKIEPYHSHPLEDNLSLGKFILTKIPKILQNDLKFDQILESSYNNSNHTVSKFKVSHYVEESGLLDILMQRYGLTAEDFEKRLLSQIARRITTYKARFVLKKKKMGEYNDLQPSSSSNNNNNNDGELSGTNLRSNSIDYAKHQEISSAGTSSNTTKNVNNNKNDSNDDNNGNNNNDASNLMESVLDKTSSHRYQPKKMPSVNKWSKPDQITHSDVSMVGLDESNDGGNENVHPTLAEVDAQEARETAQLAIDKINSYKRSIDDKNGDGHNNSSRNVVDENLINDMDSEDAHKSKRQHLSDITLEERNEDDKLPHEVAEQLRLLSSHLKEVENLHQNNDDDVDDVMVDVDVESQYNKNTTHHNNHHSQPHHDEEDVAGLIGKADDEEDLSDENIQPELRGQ
Procedure: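 Universal 'all 10-mer' protein binding microarrays (Agilent AMADID 015681) probed with GST-tagged S. cerevisiae TFs (full-length or DBD) made by in vitro transcription/translation (PURExpress), about 100-200 nM. Bound TF was detected with fluorescent anti-GST. Each ungapped 8-mer (which stands for itself and its reverse complement) is scored by the PBM enrichment score (E-score), a modified Wilcoxon-Mann-Whitney statistic from -0.5 to +0.5, computed with the Universal PBM Analysis Suite. Scale: above 0.35 generally sequence-specific binding.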

Sequence | PBM E-score
GACAGACA | 0.119
AGTACGAC | 0.18
GACCTGGC | -0.0415
GACACTTA | -0.0374
ATCGTGCG | 0.366
GTAAGTGA | 0.208
CAGTGATG | 0.255
ATTCCGAA | 0.0789
ACTCCTGC | -0.173
GCAGTGAC | 0.15
AGGCCCTA | -0.113
AGACAAGC | -0.0992
TATGCACA | 0.018
GTATAGGA | 0.0694
ACGTATCT | -0.0664
ATCCCTGA | -0.0627
GTCACTAA | 0.393
CGGCAGGC | -0.0216
AGACGATC | 0.113
CGTTTATC | 0.297
AAACGATA | 0.376
AACGATCA | 0.24
CGGACGCC | -0.0127
AATTATCA | 0.34
CCGCGACG | 0.32

Sequence | PBM E-score
AATCATAT | 0.191
TATGACCA | -0.0211
CATTAGTC | -0.14
GATTATCC | 0.152
GTCATTAA | 0.385
ACGACTCG | 0.144
ACAGTCGC | -0.0877
ATCACGTA | 0.218
CGTATCAG | 0.0845
AGATCACG | 0.35
ATATCGTG | 0.318
AAACTCCT | -0.13
ACGCTGAT | 0.0221
GGGATACA | -0.0572
AAAATGAT | 0.387
TAATATGA | 0.261
ATAATTAC | 0.261
AGTATTTC | 0.209
CCGCATTC | 0.00443
CCGTAGAA | 0.298
GTCGCGAC | 0.32
ATCGCCCC | -0.113
CAATGCCC | -0.0566
GATGGGAC | -0.154
AATGATAT | 0.436

Sequence | PBM E-score
ATATCACA | 0.282
TGGCTTAA | 0.115
ATGACGAA | 0.319
AACATTTA | 0.0911
CCTGGAAC | -0.0203
CGTAAATA | 0.299
CCACTACA | -0.0773
GAAGAAAC | -0.133
ATCGAAAA | 0.0388
CTGCCGTA | 0.122
GGACAAAA | -0.0523
AATGAAGT | -0.0259
GCTGGAGA | -0.0857
GAAGGGTC | -0.227
CGTACACG | 0.245
CCACGAAG | 0.0703
AGTACGAT | 0.106
AAATGATA | 0.409
CAGACTCA | -0.218
GCGTACGC | -0.158
CGAATGAA | -0.164
AATATCGA | 0.0788
AGATGCTC | 0.0161
CATCGTAC | 0.382
AGGCACGG | 0.062

Sequence | PBM E-score
CGCCTGTA | -0.234
AGCGTTTA | -0.153
ACGGCGAA | 0.343
ATTAGTGG | 0.1
ATGGCTAA | -0.0715
ATCACCGC | 0.311
CGGTGACA | 0.399
ACTTAGGC | -0.111
GATATACA | 0.111
GAACTTAC | 0.0577
ACGTCACC | 0.22
CCGCGAGA | -0.0337
CCCTTAGG | -0.0737
CACTCGGC | -0.0263
ATCAGCGA | -0.0614
CGATGACC | 0.206
CCTACGAG | 0.163
ACCACTGG | -0.103
ACCGCTGA | -0.057
GATGATCA | 0.329
CACAAAGA | 0.0323
ACACCGTA | 0.0493
GTGATAAC | 0.371
TAGCCGGA | -0.117
CCGTACAG | 0.21

Sequence | PBM E-score
AGATACGG | 0.129
AGGACGAA | 0.147
GAGCCTAC | -0.171
AGGGTGAA | -0.209
GCCAGCCC | -0.375
GAGAGTGA | 0.324
ACCCGTAG | -0.248
GTGAGGTA | -0.0243
CATTCGTC | 0.222
AGGTAATG | 0.0091
CGTACCGA | 0.232
GTACTGCA | -0.101
GAATGGAC | 0.0322
GAGGAACA | -0.095
AGTTACGG | 0.0796
TCGTCTAA | 0.298
GAGTGAGC | 0.033
CGGCGTTC | -0.0709
CGTACGGC | 0.396
CAAGCCCG | -0.172
ACGATGAT | 0.322
TACACGGA | 0.329
ACGACCAG | 0.301
AGTATTGA | 0.0838
TAAAGACA | -0.183

Sequence | PBM E-score
CGTCATCC | 0.167
ATCGTCGA | 0.289
AGTACGAA | 0.368
GGAGGTCA | 0.0571
CTGTACAA | 0.109
ATACTTAG | -0.0263
TAATATTA | 0.361
AGGGTGAG | -0.102
GCAACTCC | -0.257
CCATTTCC | -0.0246
AAGTCACA | 0.125
AGTACCGG | -0.202
AGACGGGG | 0.0661
GCATCGCC | -0.0959
CGTTCAGA | 0.0456
TACAACCA | -0.0973
AGTGTAAA | -0.00367
ACGATACG | 0.334
GACGAACA | 0.253
TCACACAA | 0.0163
CGTGCCAG | 0.148
GGTTGGAA | -0.166
ACGACGGC | 0.164
ACTCTATA | 0.145
CTTTATCC | -0.0621

Sequence | PBM E-score
CAACGATA | 0.25
AAAGTGAA | -0.0183
GAGCACTA | 0.0823
CCGTGTCA | 0.268
CGATCACG | 0.298
ATTATTTA | 0.254
TAATGCCA | -0.0319
ATCACGGG | 0.163
AACCGGTC | -0.154
CTCCATGC | -0.265
ACGTGACA | 0.355
GGTCGTGA | 0.195
CCTCCGTA | 0.116
ACGATGGC | 0.0358
GTGATCAA | 0.392
GAGCCTGA | -0.165
GCGACTAC | -0.134
AACGTACG | 0.222
ACAATGAC | 0.107
AGAAGTTG | -0.0778
GATTGAGA | 0.21
AGACCATC | -0.195
AATTTATA | 0.191
TATAAATA | 0.257
GCCGTACC | 0.356
